Rows were chosen to be rich in hits. Some 2% of all compounds tested hit in one or more screens of this group.
PGE2 EP2 inh: inhibitors of human EP2 prostaglandin E2 receptor; P43116; 0.52% of 260,000 active; C6 glioma cells expressing human EP2, cAMP TR-FRET; cells stimulated with saturating PGE2; AID 1422; inhibition, % at 25 µM;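 active = percent inhibition above 40 after rounding to a whole number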;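 also: rat C6 glioma host cells with rolipram phosphodiesterase inhibitor present; the protocol text gives 20 µM as final concentration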
EP2 modulator: modulates human prostaglandin E2 receptor EP2 signaling. P43116. EP2-expressing cells, cAMP HTRF FRET, PGE2 co-stimulation. induction, % at 25 µM. 0.83% of 260,000 active;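 active = compounds whose cAMP rise, as percent of the full-agonist control response, exceeds 60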;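 also: rat C6 glioma line stably carrying human EP2 under a CMV promoter; the protocol text gives 20 µM as final concentration; 100% = response of wells given 1 µM PGE2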
CHT block: human CHT choline transport inhibition; Q9GZV3; CHT-expressing cells, membrane potential dye, choline response; active compounds read low; B-score at 10 µM; 0.86% of 310,000 active;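 active = B-score over 3 SD under the library average, and starting fluorescence ratio not unusually high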;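 also: choline stimulus applied at its EC90 after an EC20 pre-addition; B-score computed on integrated fluorescence ratio after choline addition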
Target sequence (Q9GZV3 whole entry, looked up): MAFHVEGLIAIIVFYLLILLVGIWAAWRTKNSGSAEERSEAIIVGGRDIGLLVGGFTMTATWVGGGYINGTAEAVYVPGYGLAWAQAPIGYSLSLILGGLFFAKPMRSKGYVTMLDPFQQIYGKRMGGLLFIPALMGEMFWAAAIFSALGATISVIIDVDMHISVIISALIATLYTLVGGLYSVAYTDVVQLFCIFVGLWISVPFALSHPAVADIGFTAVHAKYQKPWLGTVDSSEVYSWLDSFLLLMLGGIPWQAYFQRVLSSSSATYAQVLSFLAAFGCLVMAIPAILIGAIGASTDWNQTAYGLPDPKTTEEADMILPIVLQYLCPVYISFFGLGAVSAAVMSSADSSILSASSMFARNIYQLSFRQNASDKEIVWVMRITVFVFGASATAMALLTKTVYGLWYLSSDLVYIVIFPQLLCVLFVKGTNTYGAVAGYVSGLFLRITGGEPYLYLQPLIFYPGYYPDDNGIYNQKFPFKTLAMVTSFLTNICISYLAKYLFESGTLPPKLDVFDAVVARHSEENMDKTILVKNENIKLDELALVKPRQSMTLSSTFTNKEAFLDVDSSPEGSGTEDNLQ
CHT PAM: allosteric activators of human choline transporter CHT; Q9GZV3; CHT-expressing cells, membrane potential dye, choline EC20; active compounds read high; LV-AA mutant CHT in HEK293 cells; B-score at 10 µM; 0.49% of 310,000 active;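 active = initial fluorescence not abnormally high and integrated response B-score, plate-corrected, over 3 SD above library mean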
CHT inh conf: confirmation of human choline transporter CHT inhibitors; 70% of 2,400 active; AID 493221; shares compounds with CHT block; CHT activity remaining % of control (active compounds read low), % at 10 µM; CHT-expressing cells, choline membrane potential dye; LV-to-AA substituted CHT, HEK293 cells;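 active = choline transporter activity left, mean of duplicates at 10 µM, below buffer-only control mean minus 3 SD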;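 also: depolarization triggered by choline at its EC90 following an EC20 pre-addition; 0% = hemicholinium-3 full block and 100% = buffer-only control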
HEK293 MPD ctr: activity in parental HEK293 cells lacking CHT; membrane potential dye, choline response; active = decrease or increase beyond buffer ±3SD; membrane potential ratio readout (active if shifted either direction beyond buffer ±3SD; no single direction) at 10 µM; shares compounds with CHT block; 4% of 2,400 active;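 also: parental cells lack the transporter so any hit is non-specific; ratio is peak minus trough fluorescence over baseline after EC90 choline challenge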
* hit, by the source's call.

How did COc1ccc(NC(=O)c2cc3nc(C(C)C)cc(C(F)(F)F)n3n2)c2ncccc12 do in these assays?
PGE2 EP2 inh: 8; EP2 modulator: 22

What do the screens show for `O=C(CN1C(=O)NC2(CCCc3ccccc32)C1=O)N1CCc2ccccc2C1` (stereo unspecified)?
PGE2 EP2 inh: 11; EP2 modulator: 10; CHT block: -6.1*; CHT PAM: inactive; CHT inh conf: 34%*; HEK293 MPD ctr: inactive

Results for COc1ccc(N2CCN(C(c3ccccc3)c3nnnn3C3CCCCC3)CC2)cc1 (stereo unspecified) ?
PGE2 EP2 inh: 14; EP2 modulator: -8

What do the screens show for `Cc1ccc2c(c1)N(CC(=O)Nc1ccc(F)cc1)C(=O)CO2`?
PGE2 EP2 inh: 11; EP2 modulator: -42

How did COCc1cc(C)nc(SCC[N+](C)(C)CC(=O)c2ccc(Br)cc2)c1C#N do in these assays?
PGE2 EP2 inh: 4; EP2 modulator: -3; CHT block: inactive; CHT PAM: inactive

How did Nc1nc(Cl)nc2c1ncn2[C@@H]1O[C@H](CO)[C@H](O)C1O (stereo partly specified) do in these assays?
PGE2 EP2 inh: 10; EP2 modulator: 14

What do the screens show for `O=C(NNc1cc(Cl)cc(Cl)c1)c1cccs1`?
PGE2 EP2 inh: 9; EP2 modulator: -37; CHT block: -6.1*; CHT PAM: inactive; CHT inh conf: 43%*; HEK293 MPD ctr: inactive

What do the screens show for `CCC(C(=O)NC(C)CCc1ccccc1)n1nc(C)n2c(cc3occc32)c1=O` (stereo unspecified)?
PGE2 EP2 inh: 4; EP2 modulator: 26; CHT block: -11*; CHT PAM: inactive; CHT inh conf: inactive; HEK293 MPD ctr: -8.5*

Results for CNC(=S)N/N=C/c1ccccc1Cl ?
PGE2 EP2 inh: 2; EP2 modulator: -3; CHT block: inactive; CHT PAM: inactive

What do the screens show for `O=c1[nH]cc(N=Cc2cc([N+](=O)[O-])ccc2O)c(=O)[nH]1`?
CHT block: inactive; CHT PAM: inactive

How did O=c1[nH]cc(N=Cc2cc(Cl)cc(Cl)c2O)c(=O)[nH]1 do in these assays?
CHT block: -13*; CHT PAM: inactive; CHT inh conf: 51%*; HEK293 MPD ctr: inactive

How did Cc1ccc2cc(CN(Cc3cccs3)Cc3nnnn3C(C)(C)C)c(=O)[nH]c2c1C do in these assays?
PGE2 EP2 inh: 7; EP2 modulator: -7

What do the screens show for `Cn1c(=O)[nH]c(=O)c2c1nc(N1CCC(C(N)=O)CC1)n2Cc1ccccc1F`?
PGE2 EP2 inh: 6; EP2 modulator: -24

How did COC(=O)c1ccc(NC(=O)CSc2nnc(-c3ccco3)n2C)cc1 do in these assays?
PGE2 EP2 inh: 18; EP2 modulator: -36

Results for CC(C)(C)c1ccc(-c2nnc(N)s2)cc1 ?
PGE2 EP2 inh: 5; EP2 modulator: 11; CHT block: -6*; CHT PAM: inactive; CHT inh conf: inactive; HEK293 MPD ctr: inactive

Results for O=C(C1CCCN(c2ncnc3c2nc2n3CCCCC2)C1)N1CCN(c2ccc(F)cc2)CC1 (stereo unspecified) ?
CHT block: -8*; CHT PAM: inactive; CHT inh conf: 37%*; HEK293 MPD ctr: inactive

How did COC(=O)c1c(NC(=O)c2ccccc2Cl)sc(C(=O)Nc2cccc(OC)c2)c1C do in these assays?
PGE2 EP2 inh: 4; EP2 modulator: -4

What do the screens show for `CC(NCc1ccc(F)cc1)C(=O)Nc1cc(S(=O)(=O)N2CCCCC2)ccc1Cl` (stereo unspecified)?
PGE2 EP2 inh: 7; EP2 modulator: -1; CHT block: -5.8*; CHT PAM: inactive; CHT inh conf: 50%*; HEK293 MPD ctr: inactive

Results for C=CC(=O)N=c1sc2ccccc2n1-c1ccccc1 ?
PGE2 EP2 inh: 4; EP2 modulator: 32; CHT block: -6.2*; CHT PAM: inactive; CHT inh conf: 37%*; HEK293 MPD ctr: inactive

What do the screens show for `CCOC(=O)c1c(C)c(C(=O)N2CCc3ccccc3C2)c(C)n1CC`?
PGE2 EP2 inh: 6; EP2 modulator: 17; CHT block: -5.8*; CHT PAM: inactive; CHT inh conf: 39%*; HEK293 MPD ctr: inactive
